Test results taken from PubChem BioAssay (NCATS).
Values without a mark were called inactive. Results filed as inconclusive are left out. Activity calls are given as the source filed them. Unless noted, calls follow the shape of the dose curve; as a rule, active = well fitted curve in either direction with a large enough effect (not every such curve was filed as active); inconclusive = small, poorly fitted or top-dose-only effect, or another doubt; inactive = flat fitted curve, though single readings scatter.

How the values were obtained:
[1] = target: Lysosomal acid glucosylceramidase (Homo sapiens) (UniProt P04062); test: Glucocerebrosidase-p2 (AID 348; in the data active = potency below about 10 µM; also: potency is read from the fitted curve at half-maximal effect); details: purified GBA, blue fluorogenic substrate, 40 min
Sequence of Lysosomal acid glucosylceramidase (Homo sapiens) (P04062 whole entry, looked up): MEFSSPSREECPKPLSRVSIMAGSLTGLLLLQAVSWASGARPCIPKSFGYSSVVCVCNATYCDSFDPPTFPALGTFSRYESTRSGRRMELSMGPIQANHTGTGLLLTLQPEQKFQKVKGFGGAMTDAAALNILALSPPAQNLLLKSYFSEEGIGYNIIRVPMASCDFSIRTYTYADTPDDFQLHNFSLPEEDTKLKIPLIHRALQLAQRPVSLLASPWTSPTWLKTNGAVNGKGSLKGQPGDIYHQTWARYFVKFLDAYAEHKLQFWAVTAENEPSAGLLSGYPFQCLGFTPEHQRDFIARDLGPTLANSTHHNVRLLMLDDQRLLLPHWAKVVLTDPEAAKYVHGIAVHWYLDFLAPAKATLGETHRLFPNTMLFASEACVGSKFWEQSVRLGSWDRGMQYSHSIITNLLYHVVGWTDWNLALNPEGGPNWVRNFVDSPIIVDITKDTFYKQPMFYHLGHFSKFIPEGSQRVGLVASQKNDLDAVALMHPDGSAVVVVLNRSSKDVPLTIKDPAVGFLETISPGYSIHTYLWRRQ
How it was run: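 Compounds titrated from 0.6 nM upwards against 0.2 nM enzyme in pH 5.9 citric acid/KH2PO4, taurocholate, tween-20; blue fluorogenic substrate 80 uM, 40 min room temperature, stopped and read Ex 365/Em 440 for AC50.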

[2] = AP1 Signaling Pathway (AID 357); details: ME-180 AP-1-bla reporter, EGF-induced, beta-lactamase ratio, 5 h; at 7.69 µM (top of the series) unless noted; also: % is scaled to controls: 0 for no effect and ±100 for the full control effect
How it was run: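 AP-1-bla ME-180 cells, Opti-MEM + 0.5% dialyzed FBS, plated overnight 37 °C. Cpd titration + EC50 EGF, 5 h 37 °C. CCF4 2.5 h RT; ex 405, em 460/530 ratio → %activity, AC50.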

[3] = target: Cytochrome P450 1A2 (Homo sapiens) (UniProt P05177); test: p450-cyp1a2 (AID 410; calls by dose curve; also: potency is read from the fitted curve at half-maximal effect;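 as to activity change, negative = inhibition: -100% = full effect of reference inhibitor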); details: recombinant CYP1A2, luciferin-ME demethylation, luminescence; series mostly up to 11.4 µM
Sequence of Cytochrome P450 1A2 (Homo sapiens) (P05177 whole entry, looked up): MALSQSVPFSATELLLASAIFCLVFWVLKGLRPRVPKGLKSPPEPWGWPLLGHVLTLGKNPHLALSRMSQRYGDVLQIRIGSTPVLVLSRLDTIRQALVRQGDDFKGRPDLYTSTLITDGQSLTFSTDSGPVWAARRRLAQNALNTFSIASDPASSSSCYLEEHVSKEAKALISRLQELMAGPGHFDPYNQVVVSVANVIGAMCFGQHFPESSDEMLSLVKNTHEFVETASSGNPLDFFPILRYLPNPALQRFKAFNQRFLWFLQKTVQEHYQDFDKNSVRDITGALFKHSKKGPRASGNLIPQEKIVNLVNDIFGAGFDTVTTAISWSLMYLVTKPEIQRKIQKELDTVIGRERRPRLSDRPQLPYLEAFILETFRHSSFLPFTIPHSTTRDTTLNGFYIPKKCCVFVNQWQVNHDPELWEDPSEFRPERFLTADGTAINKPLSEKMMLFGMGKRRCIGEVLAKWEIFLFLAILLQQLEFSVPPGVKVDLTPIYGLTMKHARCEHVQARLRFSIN
How it was run: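 Luminescent readout of luciferin formed from Luciferin-ME by human CYP1A2; data normalized against complete inhibition by 57 uM furafylline. Enzyme 20nM, substrate 100uM at Km, 100mM KPO4 buffer, 60 min reaction at room temperature.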

[4] = NFAT Signaling Pathway (AID 444); details: Jurkat NFAT-bla M1, carbachol, beta-lactamase ratio, 5 h; at 7.69 µM (top of the series) unless noted;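 also: carbachol stimulus at about its EC50 of 1 µM final; % is scaled to controls: 0 for no effect and ±100 for the full control effect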
How it was run: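 Jurkat cells carrying an NFAT-driven β-lactamase reporter and co-transfected muscarinic M1 receptor were treated with compound plus carbachol (1 uM final, an EC50 level) for 5 h at 37 °C. CCF4 loading followed for 1 h at RT; 460/530 nm ratio gave %activity.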

[5] = Stat Signaling Pathway (AID 446); details: ME-180 SIE beta-lactamase reporter, IL-6 stimulated, 5 h; at 7.69 µM (top of the series) unless noted;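 also: ME-180 cervical cancer cells given 40 pM IL-6 alongside compound; SIE-controlled beta-lactamase reporter measured as 460/530 nm FRET emission ratio; % is scaled to controls: 0 for no effect and ±100 for the full control effect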
How it was run: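 IL-6/STAT signaling read in ME-180 cells via an SIE beta-lactamase reporter. Stimulus was 40 pM IL-6 (its AC50) for 5 hrs, so both activation and inhibition register.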

[6] = target: Glucocorticoid receptor (Homo sapiens) (UniProt P04150); test: GR-GFP Redistribution (AID 450;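 active = compounds whose dose series gives a full or clear partial fitted curve of increased nuclear translocation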; also: potency is read from the fitted curve at half-maximal effect); details: U2OS GR-GFP nuclear translocation, laser cytometry, 2 h
Sequence of Glucocorticoid receptor (Homo sapiens) (P04150 whole entry, looked up, the tested form may be a part): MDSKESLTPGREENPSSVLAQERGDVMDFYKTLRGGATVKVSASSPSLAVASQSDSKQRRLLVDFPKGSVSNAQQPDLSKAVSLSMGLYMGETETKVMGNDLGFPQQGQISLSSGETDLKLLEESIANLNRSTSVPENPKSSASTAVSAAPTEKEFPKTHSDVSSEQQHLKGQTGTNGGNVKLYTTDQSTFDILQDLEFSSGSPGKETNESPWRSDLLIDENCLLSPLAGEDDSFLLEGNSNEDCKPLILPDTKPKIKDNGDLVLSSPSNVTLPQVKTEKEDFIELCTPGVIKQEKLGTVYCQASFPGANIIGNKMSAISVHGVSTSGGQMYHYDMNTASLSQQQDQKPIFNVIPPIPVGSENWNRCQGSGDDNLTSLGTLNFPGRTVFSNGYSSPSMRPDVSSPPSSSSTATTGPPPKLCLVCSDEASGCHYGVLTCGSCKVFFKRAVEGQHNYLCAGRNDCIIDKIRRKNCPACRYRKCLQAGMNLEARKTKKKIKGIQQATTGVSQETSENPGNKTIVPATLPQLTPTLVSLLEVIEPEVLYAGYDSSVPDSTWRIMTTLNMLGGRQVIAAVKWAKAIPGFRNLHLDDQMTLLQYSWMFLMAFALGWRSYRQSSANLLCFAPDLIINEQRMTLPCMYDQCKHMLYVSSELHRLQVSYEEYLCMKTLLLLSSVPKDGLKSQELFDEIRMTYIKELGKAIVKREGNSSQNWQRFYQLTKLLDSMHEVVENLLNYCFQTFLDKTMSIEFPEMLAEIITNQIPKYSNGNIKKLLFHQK

[7] = target: Glucocorticoid receptor (Homo sapiens) (UniProt P04150); test: GR-EFC Redistribution (AID 451; calls by dose curve; also: potency is read from the fitted curve at half-maximal effect); details: CHO-K1 GR-EFC translocation, beta-gal luminescence, 2 h
How it was run: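 CHO-K1 cells stably expressing nuclear-localized β-gal enzyme acceptor and GR fused C-terminally to the enzyme donor fragment; ligand-driven nuclear translocation restores β-gal by complementation. Compounds titrated up to 46 uM final, 2 h at 37 °C; luminescence read.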

[8] = target: Mitogen-activated protein kinase 10 (Mus musculus) (UniProt Q61831); test: JNK3 AlphaScreen Assay (AID 530); details: JNK3 lysate, c-Jun phosphorylation; series mostly up to 11.4 µM;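 also: kinase came from lysate of stimulated human HepG2 cells; signal reports phosphorylation of biotinylated GST-cJun 1-79 at Ser73 with 10 µM ATP; % is scaled to controls: 0 for no effect and ±100 for the full control effect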
How it was run: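 Inhibitors reduce antibody binding to phosphorylated biotin-cJun, lowering AlphaScreen luminescence. Lysates from HepG2 cells pre-activated by IL-1beta plus TNF-alpha supplied JNK3; compounds were titrated.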

[9] = target: 3',5'-cyclic-AMP phosphodiesterase 4B (Homo sapiens) (UniProt Q07343); test: qHTS Assay for Inhibitors of PDE-IV (AID 607; active = well fitted activation curve with a large enough effect in the main read-out, with a control signal flat, not every such curve was filed as active; also: % of control where 0% means no effect); details: HEK293 ACTOne CNG channel cells, membrane potential fluorescence; series mostly up to 22.9 µM
Sequence of 3',5'-cyclic-AMP phosphodiesterase 4B (Homo sapiens) (Q07343 whole entry, looked up): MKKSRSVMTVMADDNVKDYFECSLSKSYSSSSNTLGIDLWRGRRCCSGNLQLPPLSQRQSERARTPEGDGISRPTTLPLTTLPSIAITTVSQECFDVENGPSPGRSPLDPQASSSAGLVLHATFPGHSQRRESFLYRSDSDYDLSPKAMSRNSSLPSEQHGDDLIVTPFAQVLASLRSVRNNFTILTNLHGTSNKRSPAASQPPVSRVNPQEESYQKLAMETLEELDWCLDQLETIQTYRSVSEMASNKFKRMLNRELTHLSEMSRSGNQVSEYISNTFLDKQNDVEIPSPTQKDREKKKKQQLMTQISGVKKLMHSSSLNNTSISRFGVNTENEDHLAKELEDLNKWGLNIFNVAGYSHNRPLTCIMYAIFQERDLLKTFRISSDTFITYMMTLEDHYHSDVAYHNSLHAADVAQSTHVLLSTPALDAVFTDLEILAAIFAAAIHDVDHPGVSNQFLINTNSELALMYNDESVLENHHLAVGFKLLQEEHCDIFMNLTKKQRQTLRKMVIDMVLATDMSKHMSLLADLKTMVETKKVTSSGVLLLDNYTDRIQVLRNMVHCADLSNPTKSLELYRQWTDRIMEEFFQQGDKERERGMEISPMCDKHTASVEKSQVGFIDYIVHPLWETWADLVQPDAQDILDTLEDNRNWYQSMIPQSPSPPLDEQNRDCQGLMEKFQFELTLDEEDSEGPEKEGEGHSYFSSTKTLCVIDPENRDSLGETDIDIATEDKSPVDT
How it was run: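 Live HEK293 cells with a modified cyclic nucleotide-gated (CNG) channel report intracellular cAMP via membrane-potential dye fluorescence (ex 535/em 590 nm). Endogenous PDE-IV was targeted. Compounds were tested at up to 22.9 uM final; RO 20-1724 100 uM served as control.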

[10] = target: Cytochrome P450 2C19 (Homo sapiens) (UniProt P33261); test: qHTS Assay for Inhibitors and Substrates of Cytochrome P450 2C19 (AID 899; active = well fitted inhibition curve with a large enough effect; also: nearly all actives have a fitted effect of over 60% in size; also: potency is read from the fitted curve at half-maximal effect); details: recombinant CYP2C19, luciferin-H EGE luminescence; series mostly up to 11.4 µM
Sequence of Cytochrome P450 2C19 (Homo sapiens) (P33261 whole entry, looked up): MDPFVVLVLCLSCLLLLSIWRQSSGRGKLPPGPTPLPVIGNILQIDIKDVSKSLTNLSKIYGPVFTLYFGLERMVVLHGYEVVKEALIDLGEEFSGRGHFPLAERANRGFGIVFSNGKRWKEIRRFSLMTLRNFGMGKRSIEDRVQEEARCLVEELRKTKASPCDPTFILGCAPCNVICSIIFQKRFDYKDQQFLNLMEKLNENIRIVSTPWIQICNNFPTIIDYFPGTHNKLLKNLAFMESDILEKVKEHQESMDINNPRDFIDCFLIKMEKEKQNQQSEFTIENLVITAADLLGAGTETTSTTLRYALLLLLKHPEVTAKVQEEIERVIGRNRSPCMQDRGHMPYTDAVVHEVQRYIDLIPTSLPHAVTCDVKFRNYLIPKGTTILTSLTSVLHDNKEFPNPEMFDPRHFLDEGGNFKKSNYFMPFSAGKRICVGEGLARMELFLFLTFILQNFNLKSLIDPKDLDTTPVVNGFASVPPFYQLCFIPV
How it was run: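 NADPH-dependent conversion of Luciferin-H EGE (10uM, at KM) by 5nM enzyme in 50mM KPO4, 60 min at 37C following 10 min compound preincubation. Stopped with luciferin detection buffer; luminescence read after 20 min.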

[11] = qHTS Assay for Identification of Small Molecule Agonists for Hypoxia Response Element Signaling Pathway (AID 914; active = well fitted activation curve with a large enough effect in the signal ratio, with a control signal flat, not every such curve was filed as active; the % refers to the signal ratio; also: % of control where 0% means no effect); details: ME-180 (cervical carcinoma) HRE-bla reporter, beta-lactamase ratio, CoCl2, 17 h; activation: active compounds read high
How it was run: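 Compounds in a titration series were added to ME-180 reporter cells alongside an EC50 level of CoCl2. After 17 hours, beta-lactamase activity was read as the 460nm/530nm emission ratio of CCF4, giving AC50 values.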

Row | SMILES | Potency [1] [µM] | activity change, negative = inhibition [2] [%] | Potency [3] | activity change, negative = inhibition [4] [%] | activity, negative = inhibition [5] [%] | Potency [6] [µM] | Potency [7] [µM] | Potency [8] | Potency [9] | Potency [10] | activity change, negative = inhibition [3] | activation [11] [%]
1 | Clc1ccc(-c2noc(CN3CCCCC3)n2)cc1 | > 11.4 | 1.13 | 0.631 µM (active) | 2.07 | -0.202 | > 46 | > 9.22 | inactive | inactive | 1.58 µM (active) |  | 
2 | O=C(N[C@@]1(C(=O)O)C[C@@H]1c1ccccc1)c1ccccc1 | > 11.4 | 7.86 | inactive | 18.8 | 10.3 | > 46 | > 9.22 | inactive | inactive | inactive |  | 
3 | Clc1ccccc1C(Nc1ncccn1)Nc1ncccn1 | > 11.4 | 4.25 | inactive | 3.12 | 3.77 | > 46 | > 9.22 | inactive | inactive | inactive |  | 
4 | O=C(CCN1CCCCC1)N1CCc2c([nH]c3ccccc23)[C@H]1c1cccnc1 | > 11.4 | 4.71 |  | -15.8 | -6.32 | > 46 | > 9.22 | inactive | inactive | inactive | -19.7% [at 2.29 µM] | 
5 | COc1ccc(NC(=S)Nc2ccccc2)cc1 | > 11.4 | 0.508 | 1.26 µM (active) | 6.45 | 10.3 | > 46 | > 9.22 | inactive | inactive | 2 µM (active) |  | 8.18
6 | OC[C@@H]1O[C@@H](O)[C@H](N=Cc2ccc3c(c2)OCO3)[C@@H](O)[C@@H]1O | > 11.4 | 5.99 |  | 3.26 | 2.95 | > 46 | > 9.22 | inactive | inactive | inactive | -24.4% [at 2.29 µM] | 
7 | N=C(N)CCNC(=O)[C@@H]1CCC(N)=N1 | > 11.4 | 4.22 |  | 3.47 | 1.16 | > 46 | > 9.22 | inactive | inactive | inactive | -3.4% [at 2.29 µM] | 
8 | Cn1c(=O)c2[nH]c(CCCCC(=O)O)nc2n(C)c1=O | > 11.4 | 1.28 | 0.794 µM (active) | 6.73 | 1.27 | > 46 | > 9.22 | inactive | inactive | inactive |  | 
9 | O=C(O)CC1(CC(=O)O)Nc2ccccc2SC1=O | > 11.4 | -1.59 |  | 5.68 | 2.07 | > 46 | > 9.22 | inactive | inactive | inactive | 2% [at 2.29 µM] | 
10 | CC(C)(Oc1ccc(-c2cccc3ccccc23)cc1)C(=O)O | > 11.4 | 2.76 | inactive | -8.87 | 1.48 | > 46 | > 9.22 | inactive | inactive | inactive |  | -19.2
11 | CN(C)c1ccc(C(=C2C=CC(=[N+](C)C)C=C2)c2c(O)c(S(=O)(=O)O)cc3cc(S(=O)(=O)O)ccc23)cc1 | > 11.4 | 3.1 | 3.98 µM (active) | -12.3 | 4.39 | > 46 | > 9.22 | inactive | inactive | inactive |  | 
12 | N=C(c1ccc2ccccc2c1)c1ccccc1Cc1ccccc1 | > 11.4 | 0.881 | 0.501 µM (active) | -18 | -1.68 | > 46 | > 9.22 | inactive | inactive | 3.98 µM (active) |  | 
13 | OCCCSCCO | > 11.4 | 5.52 |  | 7.44 | -0.432 | > 46 | > 9.22 | inactive | inactive |  | -19.1% [at 2.29 µM] | 7.65
14 | CS[C@]12C(=O)C[C@]3(C)[C@@H](CC[C@@]3(O)C(=O)CO)[C@@H]1CCC1=CC(=O)CC[C@]12C | > 11.4 | 0.905 |  | 1.52 | -2.04 | > 46 | > 9.22 | inactive | inactive | 3.16 µM (active) | -24.3% [at 2.29 µM] | 
15 | C[C@@H]1O[C@@H](O)[C@@H](O)[C@H](O)[C@H]1O | > 11.4 | -1.53 | inactive | 13.9 | 6.79 | > 46 | > 9.22 | inactive | inactive | inactive |  | 
